In article PMC13541613, “GHT-SELEX demonstrates unexpectedly high intrinsic sequence specificity and complex DNA binding of many human transcription factors” one finds binding signal data, which are given here for 54 sequences.

Common to all, as to test: HT-SELEX; 20 mM HEPES pH 7, 140 mM KCl, 5 mM NaCl, 1 mM K2HPO4, 2 mM MgSO4, 100 uM EGTA, ZnSO4, 0.1% Tween20; room temperature, 1 h; high values mean tight binding
Settings in all cases: protein: ivt; tags: eGFP (N-terminal); dsDNA, one strand shown

One experiment has as its target ZNF721 full-length (Homo sapiens, UniProt Q8TF20-2 1-923). In a few lines:
(§1)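 Full-length or DNA-binding-domain forms of a tagged transcription factor were produced in HEK293 lysate or cell-free extract and immobilised on beads. Incubation with a randomized 40-base DNA library ran for 1 h at room temperature in HEPES/KCl low-stringency buffer with Tween20, after which bound DNA was washed, heat-eluted, PCR-amplified over successive cycles and Illumina-sequenced. Binding strength is given as the relative k-mer count in selected reads, higher for tighter binding.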

The target in another experiment is ZNF721 DBD1 (Homo sapiens, UniProt Q8TF20-2 29-461). The method in brief:
as §1

The next experiment concerns the target ZNF721 DBD2 (Homo sapiens, UniProt Q8TF20-2 395-923). The method in brief:
as §1

Chain of ZNF721 DBD1 (Q8TF20 17-449): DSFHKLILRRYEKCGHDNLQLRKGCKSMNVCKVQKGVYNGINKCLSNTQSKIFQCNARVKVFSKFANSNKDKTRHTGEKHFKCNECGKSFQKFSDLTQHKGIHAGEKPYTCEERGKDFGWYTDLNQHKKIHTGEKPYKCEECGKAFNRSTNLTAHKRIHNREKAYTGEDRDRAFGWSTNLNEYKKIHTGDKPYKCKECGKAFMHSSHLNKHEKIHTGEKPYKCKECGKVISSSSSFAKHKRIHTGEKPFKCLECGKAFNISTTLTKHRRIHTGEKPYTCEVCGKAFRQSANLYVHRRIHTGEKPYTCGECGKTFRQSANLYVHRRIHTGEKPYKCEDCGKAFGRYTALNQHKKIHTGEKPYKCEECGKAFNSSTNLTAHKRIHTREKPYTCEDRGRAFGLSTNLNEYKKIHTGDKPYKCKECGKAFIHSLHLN
Chain of ZNF721 DBD2 (Q8TF20 383-911): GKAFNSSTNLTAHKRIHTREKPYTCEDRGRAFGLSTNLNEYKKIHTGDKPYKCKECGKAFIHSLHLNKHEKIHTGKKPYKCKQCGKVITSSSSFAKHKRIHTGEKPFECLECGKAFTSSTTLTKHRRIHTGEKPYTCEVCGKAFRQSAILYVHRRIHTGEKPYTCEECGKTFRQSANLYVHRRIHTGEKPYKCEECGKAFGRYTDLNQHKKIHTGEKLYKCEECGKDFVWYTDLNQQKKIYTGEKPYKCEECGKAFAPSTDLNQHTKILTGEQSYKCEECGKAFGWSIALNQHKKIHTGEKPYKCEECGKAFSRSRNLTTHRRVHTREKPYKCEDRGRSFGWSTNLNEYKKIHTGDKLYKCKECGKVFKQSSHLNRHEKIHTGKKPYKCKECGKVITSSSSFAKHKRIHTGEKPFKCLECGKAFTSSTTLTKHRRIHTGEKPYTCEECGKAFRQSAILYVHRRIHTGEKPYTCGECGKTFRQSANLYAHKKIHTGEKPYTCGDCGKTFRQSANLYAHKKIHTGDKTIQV
Chain of ZNF721 full-length (Q8TF20 other isoform, or with tags, fused parts or gaps): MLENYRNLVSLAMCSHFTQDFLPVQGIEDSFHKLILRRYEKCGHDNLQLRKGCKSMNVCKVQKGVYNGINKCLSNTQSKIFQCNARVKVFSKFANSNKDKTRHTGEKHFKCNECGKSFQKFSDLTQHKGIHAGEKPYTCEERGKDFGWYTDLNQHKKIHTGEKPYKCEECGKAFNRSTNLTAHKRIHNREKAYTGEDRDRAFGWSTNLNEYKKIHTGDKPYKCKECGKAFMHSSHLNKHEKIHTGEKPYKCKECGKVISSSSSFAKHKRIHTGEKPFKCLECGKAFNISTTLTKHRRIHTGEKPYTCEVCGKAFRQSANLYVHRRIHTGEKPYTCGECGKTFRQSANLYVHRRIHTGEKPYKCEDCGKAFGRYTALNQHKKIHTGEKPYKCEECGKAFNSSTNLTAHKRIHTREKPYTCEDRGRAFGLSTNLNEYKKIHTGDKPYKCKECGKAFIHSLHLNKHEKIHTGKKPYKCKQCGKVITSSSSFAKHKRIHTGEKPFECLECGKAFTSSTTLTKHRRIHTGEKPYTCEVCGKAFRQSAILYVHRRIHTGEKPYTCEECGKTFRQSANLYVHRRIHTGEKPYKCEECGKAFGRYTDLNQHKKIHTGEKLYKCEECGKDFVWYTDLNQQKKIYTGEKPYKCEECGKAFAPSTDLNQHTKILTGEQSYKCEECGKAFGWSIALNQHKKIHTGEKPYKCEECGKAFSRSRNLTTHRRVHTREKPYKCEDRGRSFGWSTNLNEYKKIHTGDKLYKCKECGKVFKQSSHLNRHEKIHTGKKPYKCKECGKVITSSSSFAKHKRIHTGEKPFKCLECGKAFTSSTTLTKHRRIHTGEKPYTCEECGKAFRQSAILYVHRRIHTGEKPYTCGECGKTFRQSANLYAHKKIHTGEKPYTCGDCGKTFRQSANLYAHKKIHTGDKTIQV

For CCGCCACCAC, the binding signal in the experiment with ZNF721 full-length came out at 0.106 relative 10-mer count; with ZNF721 DBD1, 0.00417 relative 10-mer count; with ZNF721 DBD2 it was 0.0036 relative 10-mer count.
For AAGTGTATCC, the figures for the binding signal with ZNF721 full-length, with ZNF721 DBD1 and with ZNF721 DBD2 were 0.292 relative 10-mer count, 0.241 relative 10-mer count and 0.00503 relative 10-mer count, respectively.
With AAAAAAGCGG, the binding signal with ZNF721 full-length came out at 0.11 relative 10-mer count; with ZNF721 DBD1 it was 0.0255 relative 10-mer count; with ZNF721 DBD2 it was 0.0279 relative 10-mer count.
CCTCCACCAC: the binding signal with ZNF721 full-length stood at 0.116 relative 10-mer count; in the experiment with ZNF721 DBD1, 0.00564 relative 10-mer count; in the experiment with ZNF721 DBD2, 0.00923 relative 10-mer count.
For ACCCTCCCAC the same measures were 0.119 relative 10-mer count, 0.00734 relative 10-mer count and 0.00587 relative 10-mer count.
For CCCACCCCGA the same measures were 0.132 relative 10-mer count, 0.00404 relative 10-mer count and 0.00192 relative 10-mer count.
For CACCCCGACC the same measures were 0.113 relative 10-mer count, 0.00335 relative 10-mer count and 0.00216 relative 10-mer count.
CCATCCACCC: the figures for the binding signal with ZNF721 full-length, in the experiment with ZNF721 DBD1 and with ZNF721 DBD2 were 0.109 relative 10-mer count, 0.00578 relative 10-mer count and 0.00467 relative 10-mer count, respectively.
Take AAGCAGCATG: the binding signal with ZNF721 full-length amounted to 0.115 relative 10-mer count; in the experiment with ZNF721 DBD1 it was 0.0017 relative 10-mer count; with ZNF721 DBD2 it was 0.137 relative 10-mer count.
Consider CCCCCCGCCG, for which the binding signal with ZNF721 full-length was determined as 0.104 relative 10-mer count; with ZNF721 DBD1, 0.00303 relative 10-mer count; with ZNF721 DBD2, 0.0024 relative 10-mer count.
In the same order, the values of GGTGGTGGGA are 0.157 relative 10-mer count, 0.00784 relative 10-mer count and 0.00455 relative 10-mer count.
As for CCGTCCACCC, the binding signal with ZNF721 full-length came to 0.103 relative 10-mer count; with ZNF721 DBD1, 0.00472 relative 10-mer count; with ZNF721 DBD2, 0.0036 relative 10-mer count.
For CCCCACCGCC the same measures were 0.28 relative 10-mer count, 0.0114 relative 10-mer count and 0.00635 relative 10-mer count.
For GCCTCCCCCC the same measures were 0.115 relative 10-mer count, 0.00518 relative 10-mer count and 0.00791 relative 10-mer count.
On to CCCCTCCCAC, for which the binding signal with ZNF721 full-length turned out to be 0.218 relative 10-mer count; in the experiment with ZNF721 DBD1, 0.0104 relative 10-mer count; with ZNF721 DBD2, 0.00695 relative 10-mer count.
For CACCCAACCC the same measures were 0.123 relative 10-mer count, 0.005 relative 10-mer count and 0.00252 relative 10-mer count.
Regarding ACCCACACCC, the binding signal was found to be 0.108 relative 10-mer count in the experiment with ZNF721 full-length, 0.00527 relative 10-mer count with ZNF721 DBD1 and 0.00527 relative 10-mer count with ZNF721 DBD2.
Regarding ACCTCCCCCC, the binding signal is 0.151 relative 10-mer count in the experiment with ZNF721 full-length, 0.00578 relative 10-mer count with ZNF721 DBD1 and 0.00216 relative 10-mer count with ZNF721 DBD2.
For CCCCGCCCTC the same measures were 0.146 relative 10-mer count, 0.00601 relative 10-mer count and 0.00216 relative 10-mer count.
In the same order, the values of CCCACCCCCC are 0.427 relative 10-mer count, 0.0183 relative 10-mer count and 0.00384 relative 10-mer count.
For CCCACCACAC, the values for the binding signal in the experiment with ZNF721 full-length, in the experiment with ZNF721 DBD1 and with ZNF721 DBD2 were 0.155 relative 10-mer count, 0.00583 relative 10-mer count and 0.00947 relative 10-mer count, respectively.
For AACAAGCAGT the same measures were 0.128 relative 10-mer count, 0.017 relative 10-mer count and 0.0905 relative 10-mer count.
For the sequence CCCACCGCCA, the binding signal with ZNF721 full-length was 0.13 relative 10-mer count; in the experiment with ZNF721 DBD1, 0.00422 relative 10-mer count; in the experiment with ZNF721 DBD2 it was 0.00563 relative 10-mer count.
For AGAAAAAAAG, the binding signal in the experiment with ZNF721 full-length was determined as 0.118 relative 10-mer count; with ZNF721 DBD1 it was 0.0217 relative 10-mer count; with ZNF721 DBD2, 0.035 relative 10-mer count.
Take ACCCCCACAC: the figures for the binding signal with ZNF721 full-length, with ZNF721 DBD1 and with ZNF721 DBD2 were 0.108 relative 10-mer count, 0.00312 relative 10-mer count and 0.00527 relative 10-mer count, respectively.
In the same order, the values of ACCCCCACCG are 0.102 relative 10-mer count, 0.00367 relative 10-mer count and 0.00336 relative 10-mer count.
In the same order, the values of CAAAAAAAGC are 0.202 relative 10-mer count, 0.0258 relative 10-mer count and 0.0675 relative 10-mer count.
In the same order, the values of CCACCCACCG are 0.143 relative 10-mer count, 0.00615 relative 10-mer count and 0.00731 relative 10-mer count.
On to CATCCCCCCC, for which the binding signal with ZNF721 full-length is 0.123 relative 10-mer count; with ZNF721 DBD1 it was 0.00463 relative 10-mer count; with ZNF721 DBD2, 0.00635 relative 10-mer count.
In the same order, the values of CCTCCCCCCG are 0.143 relative 10-mer count, 0.00541 relative 10-mer count and 0.00348 relative 10-mer count.
In the same order, the values of AGGGGCGGGG are 0.125 relative 10-mer count, 0.0044 relative 10-mer count and 0.00168 relative 10-mer count.
For CCCACGCCCC, the binding signal worked out at 0.233 relative 10-mer count with ZNF721 full-length, 0.00729 relative 10-mer count in the experiment with ZNF721 DBD1 and 0.00384 relative 10-mer count in the experiment with ZNF721 DBD2.
Turning to CCCACCCCAC, the figures for the binding signal with ZNF721 full-length, with ZNF721 DBD1 and in the experiment with ZNF721 DBD2 were 0.354 relative 10-mer count, 0.0155 relative 10-mer count and 0.00863 relative 10-mer count, respectively.
In the same order, the values of CACCGCCCCA are 0.107 relative 10-mer count, 0.00404 relative 10-mer count and 0.0024 relative 10-mer count.
For CCCATCCCCC the same measures were 0.185 relative 10-mer count, 0.00716 relative 10-mer count and 0.00312 relative 10-mer count.
Take CGCTTCTTTC: the binding signal with ZNF721 full-length was 0.12 relative 10-mer count; in the experiment with ZNF721 DBD1 it was 0.081 relative 10-mer count; with ZNF721 DBD2 it was 0.0018 relative 10-mer count.
In the same order, the values of CCAGCCCACC are 0.12 relative 10-mer count, 0.00353 relative 10-mer count and 0.00336 relative 10-mer count.
In the case of GGGCGGGGGA, the binding signal was determined as 0.122 relative 10-mer count in the experiment with ZNF721 full-length, 0.00482 relative 10-mer count with ZNF721 DBD1 and 0.00216 relative 10-mer count with ZNF721 DBD2.
In the same order, the values of CACGCCCCCC are 0.123 relative 10-mer count, 0.00454 relative 10-mer count and 0.00635 relative 10-mer count.
In the same order, the values of CCCCTACCCC are 0.199 relative 10-mer count, 0.00954 relative 10-mer count and 0.00384 relative 10-mer count.
For AGTGTCTCCA the same measures were 0.147 relative 10-mer count, 0.0423 relative 10-mer count and 0.282 relative 10-mer count.
As for CCCAACCCAC, the binding signal with ZNF721 full-length turned out to be 0.149 relative 10-mer count; with ZNF721 DBD1, 0.0056 relative 10-mer count; with ZNF721 DBD2 it was 0.00515 relative 10-mer count.
For CTCCCCCCAC the same measures were 0.148 relative 10-mer count, 0.00794 relative 10-mer count and 0.00419 relative 10-mer count.
For AGCCCCACCC the same measures were 0.106 relative 10-mer count, 0.00312 relative 10-mer count and 0.00959 relative 10-mer count.
In the same order, the values of CCCCAACCCA are 0.13 relative 10-mer count, 0.00482 relative 10-mer count and 0.00384 relative 10-mer count.
As for CCCCCCTCCC, the values for the binding signal in the experiment with ZNF721 full-length, with ZNF721 DBD1 and with ZNF721 DBD2 were 0.304 relative 10-mer count, 0.0139 relative 10-mer count and 0.00372 relative 10-mer count, respectively.
Regarding CATCCCCACC, the binding signal with ZNF721 full-length is 0.126 relative 10-mer count; in the experiment with ZNF721 DBD1, 0.0072 relative 10-mer count; with ZNF721 DBD2, 0.0188 relative 10-mer count.
Consider CACACCCCAC, for which the binding signal turned out to be 0.123 relative 10-mer count with ZNF721 full-length, 0.00394 relative 10-mer count with ZNF721 DBD1 and 0.00419 relative 10-mer count in the experiment with ZNF721 DBD2.
In the same order, the values of AAAAGGCATA are 0.133 relative 10-mer count, 0.00161 relative 10-mer count and 0.116 relative 10-mer count.
For the sequence CCCCACCCTC, the binding signal with ZNF721 full-length came to 0.21 relative 10-mer count; in the experiment with ZNF721 DBD1, 0.00986 relative 10-mer count; with ZNF721 DBD2, 0.00599 relative 10-mer count.
For AAAAAAAGAA the same measures were 0.104 relative 10-mer count, 0.00867 relative 10-mer count and 0.0321 relative 10-mer count.
Turning to CCCCCAACCC, the binding signal with ZNF721 full-length was 0.233 relative 10-mer count; with ZNF721 DBD1, 0.00775 relative 10-mer count; in the experiment with ZNF721 DBD2, 0.00168 relative 10-mer count.
CAGCCCCACC: the binding signal in the experiment with ZNF721 full-length is 0.116 relative 10-mer count; in the experiment with ZNF721 DBD1 it was 0.00349 relative 10-mer count; in the experiment with ZNF721 DBD2, 0.0291 relative 10-mer count.
In the same order, the values of CCCACCCGCC are 0.216 relative 10-mer count, 0.00794 relative 10-mer count and 0.00539 relative 10-mer count.
